The campaign covered roughly 310,000 compounds. About 410 (0.13%) were called active. Another 2% or so got no clear call; they are omitted. How the calls were made is not given here. Only a sample is shown. Potency and affinity values are given separately.
assay: inhibition of RSV-induced cytopathic effect – HEp-2 cells, primary 10 µM value included (AID 2391); conditions: at 10 µM, hits give high values

CPE inhibition, inactive:
O=c1[nH]c(C2CCCN(S(=O)(=O)c3ccccc3)C2)nc2c1nnn2Cc1ccc(OC(F)(F)F)cc1 (stereo not drawn) 1.75%
CC(C)[N+](C)(C)CC#CC(O)(c1ccccc1)c1ccccc1 -0.2%
N#Cc1ccc(CN2CCN(C(=O)CC(NC(=O)c3ccccc3)c3ccccc3)CC2)cc1 (stereo not drawn) 2.31%
COC(=O)/C=C1\S/C(=N/NC(=O)c2ccc(OC)cc2)NC1=O -1.09%
C/C(N)=C(/C#N)C(=O)COC(=O)c1ccc(C#N)cc1 0.83%
C/C(N)=C(/C#N)C(=O)COC(=O)c1ccc(O)cc1 1.45%
O=C1CC(C(=O)N2CCc3ccccc32)CN1c1ccc(F)cc1 (stereo not drawn) 2.7%
O=C(CNC(=O)c1ccc(Cl)cc1)OCc1nc2ccccc2s1 3.12%
Cc1ccc(-c2nc3cccnc3s2)cc1NS(C)(=O)=O 0.25%
Cc1cc(-c2nc3cccnc3s2)ccc1NS(=O)(=O)c1cccs1 3.81%
CCOc1ccc(NC(=O)CN(C)S(=O)(=O)c2ccc(-c3ccc(=O)[nH]n3)s2)cc1 3.93%
CCOC(=O)c1ccc(NC(=S)N2CCSC2c2ccc(OC)cc2)cc1 (stereo not drawn) 11.4%
CCOC(=O)c1ccc(NC(=S)N2CCSC2c2ccc(Cl)cc2)cc1 (stereo not drawn) 52%
O=C(Cn1ncc2c1-c1ccccc1OC2)N1CCN(Cc2ccccc2)CC1 -1.42%
COc1ccc(C(=O)NN2CCCCC2)cc1OC 1.22%
COc1ccccc1COCC(O)CN1CCN(S(=O)(=O)c2cccc(F)c2)CC1 (stereo not drawn) 0.54%
Cc1ccc(NC(=O)CC(N)=S)cc1 0.37%
O=C(O)COc1ccc2c3c(c(=O)oc2c1)CCCC3 -1.38%
CC(=O)COc1ccc2c3c(c(=O)oc2c1)CCCC3 27%
O=C(O)c1ccccc1NCc1ccco1 0.7%
CC(=O)Nc1ccc(S(=O)(=O)n2cnc3cc(C)c(C)cc32)cc1 14.6%
COc1ccc(/C(C)=N/NC(=O)CNC(=O)/C=C/c2ccccc2OC)cc1 2.31%
CCc1ccc(/C(C)=N/NC(=O)CNC(=O)/C=C/c2ccccc2OC)cc1 5.6%
O=c1cc(CN2CCN(C/C=C/c3ccccc3)CC2)c2cc(O)c(-c3ccccc3)cc2o1 2.21%
CC(=O)NCCN=C(C)c1sc2ccccc2c1O 2.52%
CCCCNC(=O)CC1N=C2c3ccccc3N=C(SCC(=O)Nc3cccc(OC)c3)N2C1=O (stereo not drawn) 0.81%
CCCCNC(=O)CC1N=C2c3ccccc3N=C(SCC(=O)Nc3ccccc3OC)N2C1=O (stereo not drawn) 8.13%
Cn1ccnc1SCC(=O)Nc1cccc(S(=O)(=O)N2CCCCC2)c1 5.08%
O=C(Nc1nc(-c2ccc(Cl)cc2Cl)cs1)C1CCCO1 (stereo not drawn) 7.12%
COc1ccc(C(=O)NCc2nc3ccccc3[nH]2)cc1OC 1.66%
COc1cc(/C=C/C(=O)NCc2nc3ccccc3[nH]2)cc(OC)c1OC 3.24%
CCCSC1=C(C#N)C(c2cccs2)CC(=O)N1 (stereo not drawn) 0.6%
CC1=C(C(=O)OC(C)C)C2(O)C(=O)c3ccccc3C2(O)N1 (stereo not drawn) 0.34%
CC(C)CNC(=O)c1cc([N+](=O)[O-])ccc1N1CCCCC1 1.62%
CC12CCC(=O)C=C1CCC1C2C(=O)CC2(C)C1CC[C@]2(O)C(=O)CO (stereo partly drawn) 1.47%
CC(CCc1ccc(O)cc1)NCc1ccc(Cl)cc1Cl (stereo not drawn) 0.07%
CC(CCc1ccc(O)cc1)NCCC(c1ccccc1)c1ccccc1 (stereo not drawn) 1.43%
COc1ccc(C(=O)NCc2nnc(SCC(=O)N3CCC(C)CC3)o2)cc1 1.04%
Cc1ccc(C2(c3ccc(C)cc3)CC2C(=O)NC(C)C)cc1 (stereo not drawn) 10.9%
O=C(Nc1cccc(C(=O)Nc2cccc(C(F)(F)F)c2)c1)c1ccc(=O)[nH]c1 0.31%
Cc1cc(OC(C)C(=O)NCCN2CCOCC2)c2c(C)cc(=O)oc2c1 (stereo not drawn) 1.3%
COC(=O)Nc1ccc(S(=O)(=O)N2CCCc3ccccc32)cc1 1.75%
CC(=O)Nc1ccc(S(=O)(=O)N2CCCc3ccccc32)cc1 1.45%
COc1ccccc1CCNS(=O)(=O)c1cc2c3c(c1)CCN3C(=O)CC2 2.18%
CC(=O)c1cc2c(cc1NC(=O)c1ccc(C)cc1)OCO2 1.4%
Cc1cccc2nc(-c3cccc(NC(=O)c4ccc(Cl)cc4)c3)cn12 6.87%
COc1ccc(CC(=O)Nc2cccc(-c3cn4ccccc4n3)c2)cc1 20.4%
Cc1cc(Cl)cc(C)c1OCCCCCn1ccnc1 16.9%
Cc1cc(Cl)cc(C)c1OCCCCn1ccnc1 0.28%
Cc1cc(C(=O)Nc2ccccc2C)c2ccccc2n1 -1.47%
CCn1c(SCc2ccc(F)cc2)nnc1-c1nn(-c2ccccc2)ccc1=O 5.54%
CCn1c(SC)nnc1-c1nn(-c2ccccc2)ccc1=O 3.93%
CCOc1ccc(Nc2ccc(S(=O)(=O)N3CCN(C)CC3)cc2[N+](=O)[O-])cc1OCC 2.73%
C/C(N)=C(/C#N)C(=O)CSc1nc2ccccc2c(=O)n1-c1ccc(C)c(Cl)c1 3.58%
C/C(N)=C(/C#N)C(=O)CSc1nc2ccccc2c(=O)n1-c1ccc(C)cc1 1.33%
COC(=O)c1cc2n3ccccc3c(C)c(-c3ccccc3)c-2c1C(=O)OC 25.1%
COC(=O)c1cc2c(C)c(C)c3ccccn3c-2c1C(=O)OC 2.03%
COc1ccc(NC(=O)C2C3C=CC4(O3)C2C(=O)N(CCN2CCCCC2C)C4C(=O)NC2CCCCC2)cc1 (stereo not drawn) -0.76%
Cc1[nH]c2ccc(-c3nnc(SCC(=O)c4ccc(F)cc4)o3)cc2c1C -1.57%
Cc1cc(C)c(C)c(C(=O)CSc2nnc(-c3ccc4[nH]c(C)c(C)c4c3)o2)c1C 55.5%
COc1cc(C)c(C(C)C)cc1S(=O)(=O)n1cnc(C)c1 11.6%
Cc1cc(C)c2c(-n3cccc3)c(C(=O)NNS(=O)(=O)c3ccc(Br)cc3)sc2n1 53.3%
Cc1cc(C)c2c(-n3cccc3)c(C(=O)NNS(=O)(=O)c3ccccc3)sc2n1 15.3%
COc1ccc(N(CC(=O)NCc2ccc(Cl)cc2)S(=O)(=O)c2c(C)n[nH]c2C)cc1 2.71%
O=C(O)c1cc(NS(=O)(=O)c2cccs2)cc(NS(=O)(=O)c2cccs2)c1 0.42%
COc1ccc(-c2cc3nc(C)cc(C)n3n2)cc1 2.75%
Cc1cc(C)n2nc(-c3ccccc3)cc2n1 -2.3%
COc1ccc(CNc2ncnc3sccc23)cc1OC 0.7%
COc1ccc(NCC(=O)Nc2cc(S(=O)(=O)N3CCOCC3)ccc2N2CCOCC2)c(OC)c1 1.68%
COc1ccccc1CC(=O)Nc1cc(S(=O)(=O)N2CCOCC2)ccc1N1CCOCC1 0.24%
CC1CCCC(C)N1C(=O)CSc1nccc(=O)[nH]1 (stereo not drawn) 0.35%
Cc1ccc2nc(Cc3ccc(N)cc3)[nH]c2c1 -0.3%
COC(=O)c1ccc(C(=O)OCc2nc3cc4ccccc4cc3[nH]2)cc1 2.73%
Nc1ccc2nc(Cc3ccccc3)[nH]c2c1 -1.63%
Nc1ccc(C(=O)OCc2nc3ccccc3[nH]2)cc1 1.24%
Cc1cccc(N2CCN(C(=O)C3CCC(=O)N(C4CC4)C3)CC2)c1C (stereo not drawn) -0.26%
O=C(Cc1ccc(-n2c(=O)c3ccccc3n(CC(=O)Nc3ccc(F)cc3F)c2=O)cc1)NCc1ccco1 -0.99%
CCN(CC(=O)Nc1ccc(OC)cc1)C(=O)c1ccccc1Sc1ccccc1C#N -1.42%
Cc1ccc(NC(=O)C2CCCN2S(=O)(=O)c2cccc3cccnc23)cc1F (stereo not drawn) 52.8%
Cc1cc(C)cc(NC(=O)C2CCCN2S(=O)(=O)c2cccc3cccnc23)c1 (stereo not drawn) 58.5%
Cc1ccccc1NC(=O)C1CCCN(S(=O)(=O)c2cccc3cccnc23)C1 (stereo not drawn) 0.2%
COc1ccccc1CNC(=O)C1CCCN(S(=O)(=O)c2cccc3cccnc23)C1 (stereo not drawn) 0.63%
COc1ccccc1CNC(=O)C1CCN(S(=O)(=O)c2cccc3cccnc23)CC1 3.16%
COc1ccc(NC(=O)C2CCCN2S(=O)(=O)c2cccc3cccnc23)c(OC)c1 (stereo not drawn) 7.4%
COc1cccc(CN2CC(C(=O)NCCn3ccc(C)n3)CCC2=O)c1 (stereo not drawn) 0.1%
Cc1ccc2[nH]c(=O)c(N3CCOCC3)c(-c3ccccc3)c2c1 0.29%
CSCCC1NC(=O)N(CC(=O)Nc2c(C(C)C)cccc2C(C)C)C1=O (stereo not drawn) -0.56%
C/C(CCc1ccccc1)=N\NC(=O)CC(=O)NCCc1ccccc1 1.3%
CCSc1nnc(SCC(=O)N2CCN(C(=O)c3ccco3)CC2)s1 1.6%
Cc1ccc(-c2noc(CCC(=O)NCCc3ccccc3Cl)n2)cc1 15.4%
Cc1ccc(CNC(=O)c2cc3c(=O)n(C)c4ccccc4c3n2C)cc1 0.79%
COc1ccc(CNC(=O)c2cc3c(=O)[nH]c4ccccc4c3n2C)cc1 2.27%
COCCNC(=O)c1cc2oc3ccccc3c2n1C 1.43%
Cc1ccc2c(c1)cc(C(=O)N[C@@H](Cc1ccccc1)C(=O)O)n2C 1.38%
Cn1c(C(=O)NCc2cccs2)cc2c(=O)n(C)c3ccccc3c21 0.91%
CCOc1ccc(CNC(=O)CCn2c(=O)oc3ccccc32)cc1 2.74%
Cc1c(C(=O)NCc2cccs2)oc2ccccc12 6.49%
Cn1c(C(=O)NCC2CCCO2)cc2oc3ccccc3c21 (stereo not drawn) 3.52%
